Measured values reported in PubChem BioAssay AID1159580 (chemical genetic matrix, 2015).
Several values for one entry are separate records, joined by “and”; a condition that tells them apart may be missing. Identical values can stand only once. Among all 5,500 compounds or so, about 2,000 (36%) were called active. Another 18% or so got no clear call; they are omitted. No stated cut-off is given here; in the data, active means normalized growth mostly below about 0.91 (no sharp cut-off); inconclusive means no clear call, values can overlap the other calls; inactive means mostly above about 0.92. This is one part of the list.

Experiment: chemical genetic growth profiling, strain panel (AID 1159580);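 further: tested at 20 µM; growth read once vehicle control cultures reached saturation at 30 °C; 1 = growth at the plate median or of vehicle wells; lower values mean less growth of the strain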
Conditions: S. cerevisiae deletion strains, growth OD

Measured: normalized growth

O=C1c2ccccc2C(=O)C1c1ccccc1
inactive: locus YAL013W, strain DEP1, hits give low values 0.975 | locus YAL021C, strain ccr4, hits give low values 1.01 | locus YAL026C, strain drs2, hits give low values 1 | locus YAL030W, strain snc1, hits give low values 1 | locus YBL061C, strain skt5, hits give low values 0.998 | locus YBR009C, strain hhf1, hits give low values 1.01 | locus YBR021W, strain FUR4, hits give low values 1 | locus YBR023C, strain chs3, hits give low values 1 | locus YBR171W, strain sec66, hits give low values 0.957 | locus YBR229C, strain ROT2, hits give low values 1 and 0.94 | locus YBR231C, strain swc5, hits give low values 1.01 | locus YBR279W, strain paf1, hits give low values 0.993 | locus YCL011C, strain gbp2, hits give low values 1 | locus YCL016C, strain dcc1, hits give low values 1.01 | locus YCL029C, strain bik1, hits give low values 1.01 | locus YCL061C, strain MRC1, hits give low values 1 and 0.995 | locus YCL069W, strain vba3, hits give low values 0.995 | locus YCR088W, strain abp1, hits give low values 0.988 | locus YDL005C, strain med2, hits give low values 1 | locus YDL035C, strain GPR1, hits give low values 1.01 | locus YDL040C, strain nat1, hits give low values 1 | locus YDL074C, strain BRE1, hits give low values 1 | locus YDL101C, strain DUN1, hits give low values 1.01 and 0.909 | locus YDL134C, strain PPH21, hits give low values 1.01 | locus YDL185W, strain tfp1, hits give low values 0.991 | locus YDL192W, strain arf1, hits give low values 1.01 | locus YDR001C, strain nth1, hits give low values 0.981 | locus YDR069C, strain doa4, hits give low values 0.996 | locus YDR101C, strain arx1, hits give low values 1 | locus YDR137W, strain rgp1, hits give low values 0.995 | locus YDR150W, strain NUM1, hits give low values 0.998 and 1.01 | locus YDR159W, strain sac3, hits give low values 1.01 | locus YDR162C, strain NBP2, hits give low values 0.995 | locus YDR195W, strain ref2 0.997 | locus YDR297W, strain sur2, hits give low values 0.993 | locus YDR318W, strain mcm21, hits give low values 1.01 | locus YDR334W, strain swr1, hits give low values 0.996 | locus YDR335W, strain msn5, hits give low values 0.995 | locus YDR388W, hits give low values 1.02 | locus YDR392W, strain spt3, hits give low values 0.918 | locus YDR502C, strain sam2, hits give low values 1 | locus YEL003W, strain gim4, hits give low values 0.991 | locus YEL037C, strain rad23, hits give low values 0.992 | locus YEL061C, strain CIN8 (second series), hits give low values 0.986 | locus YEL061C, strain CIN8, hits give low values 0.998 and 0.977 | locus YER015W, strain faa2, hits give low values 1.01 | locus YER016W, strain bim1, hits give low values 1 | locus YER110C, hits give low values 1.01 | locus YER111C, strain swi4, hits give low values 0.999 | locus YER155C, strain BEM2 (second series), hits give low values 1 | locus YER155C, strain BEM2, hits give low values 0.989 | locus YER167W, strain BCK2, hits give low values 0.997 | locus YFR010W, strain ubp6, hits give low values 1 | locus YGL078C, strain dbp3, hits give low values 0.99 | locus YGL086W, strain mad1, hits give low values 0.997 | locus YGL167C, strain pmr1, hits give low values 1 | locus YGL173C, strain kem1, hits give low values 1.02 | locus YGL227W, strain vid30, hits give low values 0.978 | locus YGL240W, strain doc1, hits give low values 1.01 | locus YGL248W, strain PDE1, hits give low values 1 | locus YGL253W, strain hxk2, hits give low values 0.998 | locus YGR078C, strain PAC10, hits give low values 0.942 | locus YGR135W, strain pre9, hits give low values 1.01 | locus YGR229C, strain SMI1, hits give low values 1.01 and 1.05 | locus YGR252W, strain gcn5, hits give low values 0.998 | locus YHR013C, strain ard1, hits give low values 0.974 | locus YHR027C, strain rpn1, hits give low values 0.997 | locus YHR030C, strain SLT2, hits give low values 1 and 0.957 and 0.982 | locus YHR079C, strain IRE1 (second series), hits give low values 1.01 | locus YHR079C, strain IRE1, hits give low values 0.95 | locus YHR087W, strain rtc3, hits give low values 0.923 | locus YHR094C, strain hxt1, hits give low values 1.01 | locus YHR129C, strain ARP1, hits give low values 0.992 | locus YHR142W, strain chs7, hits give low values 1 | locus YHR200W, strain rpn10, hits give low values 1.01 | locus YIL066C, strain RNR3, hits give low values 1.01 | locus YIL073C, strain SPO22, hits give low values 1.03 | locus YIL125W, strain kgd1, hits give low values 0.989 | locus YIR030C, strain dcg1, hits give low values 1 | locus YJL092W, strain hpr5, hits give low values 0.983 | locus YJL095W, strain BCK1 (second series), hits give low values 1 | locus YJL095W, strain BCK1, hits give low values 0.984 and 0.97 | locus YJL115W, strain asf1, hits give low values 0.99 | locus YJL129C, strain trk1, hits give low values 0.978 | locus YJL134W, strain LCB3, hits give low values 0.993 | locus YJL154C, strain vps35, hits give low values 0.991 | locus YJL164C, strain tpk1, hits give low values 1 | locus YJL166W, strain qcr8, hits give low values 1.01 | locus YJL168C, strain set2, hits give low values 1.01 | locus YJL187C, strain SWE1 (second series), hits give low values 1 | locus YJL187C, strain SWE1, hits give low values 1 | locus YJR043C, strain POL32, hits give low values 1.01 and 0.982 | locus YJR066W, strain TOR1, hits give low values 0.92 | locus YJR075W, strain HOC1, hits give low values 1.01 and 0.971 | locus YKL009W, strain mrt4, hits give low values 0.974 | locus YKL068W, hits give low values 0.989
